Assay results as given in PubChem BioAssay AID1159580 (chemical genetic matrix, 2015).
Values joined by “and” are separate entries in the source; they are usually repeats but may differ in a detail not shown here. Equal values may be shown once. Among all 5,500 compounds or so, about 2,000 (36%) were called active. About 18% were inconclusive and are not listed. Cut-off read from the data, not from the text of the source: active = normalized growth mostly below about 0.91 (no sharp cut-off); inconclusive = no clear call, values can overlap the other calls; inactive = mostly above about 0.92. This is one part of the list.

Test: chemical genetic growth profiling, strain panel (AID 1159580);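 note: tested at 20 µM; growth read once vehicle control cultures reached saturation at 30 °C; 1 = growth at the plate median or of vehicle wells; lower values mean less growth of the strain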
Conditions: S. cerevisiae deletion strains, growth OD

Measured: normalized growth

CC(C)CCCC(C)C1CCC2C3C[C@@H](O)[C@@]4(O)C[C@@H](O)CC[C@]4(C)C3CC[C@]12C (stereo partly drawn)
inactive: locus YAL013W, strain DEP1, stronger effect = lower value 1.01 | locus YAL021C, strain ccr4, stronger effect = lower value 0.951 | locus YAL030W, strain snc1, stronger effect = lower value 0.988 | locus YBL061C, strain skt5, stronger effect = lower value 0.986 | locus YBR009C, strain hhf1, stronger effect = lower value 0.972 | locus YBR021W, strain FUR4, stronger effect = lower value 1.06 | locus YBR023C, strain chs3, stronger effect = lower value 0.994 | locus YBR171W, strain sec66, stronger effect = lower value 1.01 | locus YBR229C, strain ROT2, stronger effect = lower value 1.06 | locus YBR231C, strain swc5, stronger effect = lower value 1.01 | locus YBR279W, strain paf1, stronger effect = lower value 1.03 | locus YCL011C, strain gbp2, stronger effect = lower value 0.997 | locus YCL016C, strain dcc1, stronger effect = lower value 0.984 | locus YCL029C, strain bik1, stronger effect = lower value 1.04 | locus YCL061C, strain MRC1, stronger effect = lower value 0.966 | locus YCL069W, strain vba3, stronger effect = lower value 0.984 | locus YCR088W, strain abp1, stronger effect = lower value 1 | locus YDL005C, strain med2, stronger effect = lower value 0.996 | locus YDL035C, strain GPR1, stronger effect = lower value 1.06 | locus YDL040C, strain nat1, stronger effect = lower value 1.01 | locus YDL074C, strain BRE1, stronger effect = lower value 1.08 | locus YDL101C, strain DUN1, stronger effect = lower value 1.03 | locus YDL134C, strain PPH21, stronger effect = lower value 0.985 | locus YDL185W, strain tfp1, stronger effect = lower value 1.02 | locus YDL192W, strain arf1, stronger effect = lower value 0.999 | locus YDR001C, strain nth1, stronger effect = lower value 1 | locus YDR069C, strain doa4, stronger effect = lower value 0.992 | locus YDR101C, strain arx1, stronger effect = lower value 1.03 | locus YDR150W, strain NUM1, stronger effect = lower value 1.03 | locus YDR162C, strain NBP2, stronger effect = lower value 1.03 | locus YDR195W, strain ref2 1.04 | locus YDR297W, strain sur2, stronger effect = lower value 0.986 | locus YDR318W, strain mcm21, stronger effect = lower value 1.02 | locus YDR334W, strain swr1, stronger effect = lower value 1 | locus YDR335W, strain msn5, stronger effect = lower value 1 | locus YDR388W, stronger effect = lower value 1.01 | locus YDR392W, strain spt3, stronger effect = lower value 0.82 | locus YDR502C, strain sam2, stronger effect = lower value 1.02 | locus YEL003W, strain gim4, stronger effect = lower value 0.974 | locus YEL037C, strain rad23, stronger effect = lower value 1 | locus YEL061C, strain CIN8 (second series), stronger effect = lower value 0.999 | locus YER015W, strain faa2, stronger effect = lower value 0.987 | locus YER016W, strain bim1, stronger effect = lower value 0.994 | locus YER110C, stronger effect = lower value 1.03 | locus YER111C, strain swi4, stronger effect = lower value 0.987 | locus YER155C, strain BEM2 (second series), stronger effect = lower value 0.972 | locus YER155C, strain BEM2, stronger effect = lower value 1 | locus YER167W, strain BCK2, stronger effect = lower value 1.04 | locus YFR010W, strain ubp6, stronger effect = lower value 1 | locus YGL078C, strain dbp3, stronger effect = lower value 1.02 | locus YGL086W, strain mad1, stronger effect = lower value 1.01 | locus YGL167C, strain pmr1, stronger effect = lower value 1 | locus YGL173C, strain kem1, stronger effect = lower value 0.992 | locus YGL227W, strain vid30, stronger effect = lower value 1 | locus YGL240W, strain doc1, stronger effect = lower value 1.02 | locus YGL248W, strain PDE1, stronger effect = lower value 1.02 | locus YGL253W, strain hxk2, stronger effect = lower value 0.996 | locus YGR078C, strain PAC10, stronger effect = lower value 1 | locus YGR135W, strain pre9, stronger effect = lower value 0.99 | locus YGR252W, strain gcn5, stronger effect = lower value 0.993 | locus YHR013C, strain ard1, stronger effect = lower value 1 | locus YHR027C, strain rpn1, stronger effect = lower value 0.991 | locus YHR030C, strain SLT2, stronger effect = lower value 1.02 and 1.06 | locus YHR079C, strain IRE1 (second series), stronger effect = lower value 1.01 | locus YHR079C, strain IRE1, stronger effect = lower value 1.04 | locus YHR094C, strain hxt1, stronger effect = lower value 1.02 | locus YHR129C, strain ARP1, stronger effect = lower value 1.03 | locus YHR142W, strain chs7, stronger effect = lower value 1.02 | locus YHR200W, strain rpn10, stronger effect = lower value 1.02 | locus YIL066C, strain RNR3, stronger effect = lower value 1.02 | locus YIL073C, strain SPO22, stronger effect = lower value 1.04 | locus YIL125W, strain kgd1, stronger effect = lower value 1.02 | locus YIR030C, strain dcg1, stronger effect = lower value 1.01 | locus YJL092W, strain hpr5, stronger effect = lower value 1.01 | locus YJL095W, strain BCK1 (second series), stronger effect = lower value 0.998 | locus YJL095W, strain BCK1, stronger effect = lower value 0.981 and 1.05 | locus YJL115W, strain asf1, stronger effect = lower value 0.994 | locus YJL129C, strain trk1, stronger effect = lower value 1.01 | locus YJL134W, strain LCB3, stronger effect = lower value 1.03 | locus YJL154C, strain vps35, stronger effect = lower value 1 | locus YJL164C, strain tpk1, stronger effect = lower value 0.99 | locus YJL166W, strain qcr8, stronger effect = lower value 0.98 | locus YJL168C, strain set2, stronger effect = lower value 1.01 | locus YJL187C, strain SWE1 (second series), stronger effect = lower value 1.02 | locus YJL187C, strain SWE1, stronger effect = lower value 1 | locus YJR043C, strain POL32, stronger effect = lower value 1.03 | locus YJR066W, strain TOR1, stronger effect = lower value 1.01 | locus YKL009W, strain mrt4, stronger effect = lower value 0.971 | locus YKL068W, stronger effect = lower value 1.01 | locus YKL085W, strain MDH1 (second series), stronger effect = lower value 1.01 | locus YKL085W, strain MDH1, stronger effect = lower value 1.01 | locus YKL160W, strain elf1, stronger effect = lower value 0.998 | locus YKR001C, strain vps1, stronger effect = lower value 1.05 | locus YKR026C, strain gcn3, stronger effect = lower value 1 | locus YKR091W, strain srl3, stronger effect = lower value 1 | locus YLL001W, strain dnm1, stronger effect = lower value 0.949 | locus YLL026W, stronger effect = lower value 0.995 | locus YLL041C, strain sdh2, stronger effect = lower value 1 | locus YLR027C, strain aat2, stronger effect = lower value 0.989 | locus YLR039C, strain RIC1, stronger effect = lower value 0.777 | locus YLR058C, strain SHM2, stronger effect = lower value 1.02 | locus YLR102C, strain apc9, stronger effect = lower value 1.01 | locus YLR113W, strain HOG1, stronger effect = lower value 1.06 | locus YLR221C, strain rsa3, stronger effect = lower value 0.976 | locus YLR258W, strain gsy2, stronger effect = lower value 0.975 | locus YLR262C, strain YPT6, stronger effect = lower value 0.78 | locus YLR268W, strain sec22, stronger effect = lower value 1.05 | locus YLR320W, strain mms22, stronger effect = lower value 0.941 | locus YLR330W, strain CHS5, stronger effect = lower value 1 | locus YLR342W, strain FKS1 (second series), stronger effect = lower value 1.03 | locus YLR342W, strain FKS1, stronger effect = lower value 0.986 | locus YLR357W, strain rsc2, stronger effect = lower value 1.01 | locus YLR370C, strain arc18, stronger effect = lower value 1 | locus YLR371W, strain rom2, stronger effect = lower value 1.02 | locus YLR384C, strain iki3, stronger effect = lower value 0.979 | locus YLR418C, strain cdc73, stronger effect = lower value 1.03 | locus YML016C, strain PPZ1, stronger effect = lower value 1.05 | locus YML032C, strain rad52, stronger effect = lower value 0.977 | locus YML120C, strain ndi1, stronger effect = lower value 0.996 | locus YML124C, strain tub3, stronger effect = lower value 1.02 | locus YMR058W, strain fet3, stronger effect = lower value 0.996 | locus YMR078C, strain ctf18, stronger effect = lower value 1.02 | locus YMR125W, strain sto1, stronger effect = lower value 1.02 | locus YMR129W, stronger effect = lower value 0.989 | locus YMR205C, strain PFK2, stronger effect = lower value 0.954 | locus YMR223W, strain ubp8, stronger effect = lower value 1 | locus YMR231W, strain pep5, stronger effect = lower value 0.99 | locus YMR307W, strain GAS1, stronger effect = lower value 1.06 | locus YNL067W, strain RPL9B, stronger effect = lower value 1.02 | locus YNL071W, strain lat1, stronger effect = lower value 0.999 | locus YNL153C, strain GIM3, stronger effect = lower value 1.02 | locus YNL183C, strain NPR1, stronger effect = lower value 0.992 | locus YNL209W, strain ssb2, stronger effect = lower value 0.994 | locus YNL233W, strain BNI4, stronger effect = lower value 1 | locus YNL248C, strain rpa49, stronger effect = lower value 0.98 | locus YNL250W, strain rad50, stronger effect = lower value 1.02 | locus YNL271C, strain bni1, stronger effect = lower value 1.02 | locus YNL298W, strain CLA4, stronger effect = lower value 1.02 | locus YNL307C, strain MCK1, stronger effect = lower value 1.02 | locus YNL322C, strain KRE1 (second series), stronger effect = lower value 0.986 | locus YNL322C, strain KRE1, stronger effect = lower value 1.01 | locus YNR049C, strain mso1, stronger effect = lower value 1 | locus YNR052C, strain pop2, stronger effect = lower value 0.996 | locus YOL012C, strain htz1 1.32 | locus YOL147C, strain pex11, stronger effect = lower value 1.02 | locus YOR001W, strain rrp6, stronger effect = lower value 0.977 | locus YOR061W, strain CKA2, stronger effect = lower value 1.03 | locus YOR069W, strain VPS5, stronger effect = lower value 1.01 | locus YOR070C, strain gyp1, stronger effect = lower value 0.972 | locus YOR080W, strain dia2, stronger effect = lower value 1 | locus YOR083W, strain WHI5, stronger effect = lower value 0.983 | locus YOR106W, strain vam3, stronger effect = lower value 1.04 | locus YOR136W, strain idh2, stronger effect = lower value 1.02 | locus YOR144C, strain elg1, stronger effect = lower value 1.02 | locus YOR184W, strain ser1, stronger effect = lower value 1.02 | locus YOR231W, strain MKK1, stronger effect = lower value 1.06 | locus YOR265W, strain rbl2, stronger effect = lower value 0.993 | locus YOR270C, strain vph1, stronger effect = lower value 1.02 | locus YOR290C, strain snf2, stronger effect = lower value 0.994 | locus YOR316C, strain cot1, stronger effect = lower value 1.02 | locus YPL051W, strain arl3, stronger effect = lower value 0.956 | locus YPL078C, strain atp4, stronger effect = lower value 0.987 | locus YPL106C, strain sse1, stronger effect = lower value 1.01 | locus YPL240C, strain hsp82, stronger effect = lower value 1 | locus YPL256C, strain CLN2, stronger effect = lower value 1.05 | locus YPR119W, strain clb2, stronger effect = lower value 1.02 | locus YPR141C, strain kar3, stronger effect = lower value 1.02 | locus YPR163C, strain tif3, stronger effect = lower value 1.01 | locus YPR167C, strain met16, stronger effect = lower value 1.03 | strain wtn01, stronger effect = lower value 1.07
active: locus YAL026C, strain drs2, stronger effect = lower value 0.843 | locus YDR137W, strain rgp1, stronger effect = lower value 0.493 | locus YLR262C, strain YPT6 (second series), stronger effect = lower value 0.502
